Inconclusive results are not listed. A call without a number means that no potency is given here. Activity calls are given as the source filed them. Unless noted, calls come from the whole dose curve; as a rule, active = well fitted curve in the direction sought with a large enough effect in the repeat runs; inconclusive = weak or mixed curves; inactive = no such curve, though single readings can be large; an effect the other way counts as inactive or inconclusive.
Assays:
[1] = target: Aryl hydrocarbon receptor (Homo sapiens) (UniProt P35869); experiment: qHTS assay to identify small molecule that activate the aryl hydrocarbon receptor (AhR) signaling pathway (AID 743085); note: nearly all actives have a fitted effect of over 15% in size; note: potency is the fitted concentration of half-maximal effect;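 for activation: HG2L7.5c1 human HepG2 liver cells with stably integrated DRE-driven firefly reporter; series mostly up to about 70 µM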
Outline: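 AhR agonist activity is inferred from enhanced light output of a DRE-controlled firefly luciferase reporter in HepG2 cells, measured with ONE-Glo following 24 h treatment at 37C.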

[2] = qHTS assay to identify small molecule that activate the aryl hydrocarbon receptor (AhR) signaling pathway - cell viability counter screen (AID 743086);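 note: HepG2 liver cells carrying the AhR DRE luciferase reporter; series mostly up to about 70 µM; nearly all actives have a fitted effect of over 45% in size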
Outline: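 HepG2-AhR-luc (HG2L7.5c1) cells, 4000/well, treated 24 h at 37 C with compound; viability measured as CellTiter-Fluor fluorescence after 30 min in the same wells as the luciferase read.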

[3] = target: Peroxisome proliferator-activated receptor gamma (Homo sapiens) (UniProt P37231); experiment: qHTS assay to identify small molecule agonists of the peroxisome proliferator-activated receptor gamma (PPARg) signaling pathway (AID 743094; active = well fitted activation curve with a large enough effect in the signal ratio in the repeat runs, not every such curve was filed as active; the % refers to the signal ratio)
Outline: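 GeneBLAzer PPARg UAS-bla HEK293H cells carrying a stably integrated beta-lactamase reporter were pre-incubated 5 h at 37C, then exposed to compounds in DMSO for 17 h at 37C; LiveBLAzer B/G FRET substrate was added for 1 h at room temperature and fluorescence read.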

[4] = target: Peroxisome proliferator-activated receptor gamma (Homo sapiens) (UniProt P37231); experiment: qHTS assay to identify small molecule antagonists of the peroxisome proliferator-activated receptor gamma (PPARg) signaling pathway (AID 743191; calls by dose curve; note: series mostly up to about 63 µM; nearly all actives have a fitted effect of over 30% in size)
Outline: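 GeneBLAzer PPARg UAS-bla HEK293H cells, 5 h post-plating, exposed to compounds 17 h at 37C. LiveBLAzer B/G FRET substrate added for 1 h at room temperature; beta-lactamase reporter read by fluorescence intensity.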

[5] = qHTS assay to identify small molecule antagonists of the peroxisome proliferator-activated receptor gamma (PPARg) signaling pathway - cell viability counter screen (AID 743194); note: nearly all actives have a fitted effect of over 55% in size
Outline: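 Cytotoxicity counter screen in PPARg-bla HEK293H cells, same wells as reporter assay. Compounds plus 50 nM rosiglitazone (final) for 17 h at 37 C, then viability read by CellTiter-Glo luminescence.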

[6] = qHTS assay for small molecule agonists of the antioxidant response element (ARE) signaling pathway - cell viability counter screen (AID 743203; calls by dose curve; note: nearly all actives have a fitted effect of over 55% in size)
Outline: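 CellSensor ARE-bla HepG2 cells, 2,000 per well, rested 5 hrs at 37C/5% CO2, then exposed to compound in DMSO for 16 hrs; viability read as CellTiter-Glo luminescence after 30 min at room temperature, in the reporter wells.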

[7] = qHTS assay for small molecule activators of the heat shock response signaling pathway - cell viability counter screen (AID 743209); note: nearly all actives have a fitted effect of over 50% in size
Outline: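 CellSensor HSE-bla HeLa cells, plated overnight at 37 C/5% CO2, were exposed to compounds in DMSO for 5 h at 37 C. Viability was then read in the same wells by CellTiter-Glo luminescence after 30 min at room temperature.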

[8] = target: Peroxisome proliferator-activated receptor delta (Homo sapiens) (UniProt Q03181); experiment: qHTS assay to identify small molecule agonists of the peroxisome proliferator-activated receptor delta (PPARd) signaling pathway (AID 743212; calls by dose curve)
Outline: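 Quantitative high-throughput agonist screen in a HEK293H beta-lactamase reporter line under UAS control. Compounds in DMSO, at 37 C. Fluorescence read after 2 h with FRET substrate at room temperature.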

[9] = qHTS assay to identify small molecule agonists of the farnesoid-X-receptor (FXR) signaling pathway - cell viability counter screen (AID 743218); note: nearly all actives have a fitted effect of over 45% in size
Outline: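 FXR-UAS-bla HEK 293T cells, plated 5 h at 37 C, were exposed to compounds for 16 h at 37 C. CellTiter-Glo was then added to the same wells as the bla readout; luminescence read after 30 min at room temperature.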

[10] = target: Vitamin D3 receptor (Homo sapiens) (UniProt P11473); experiment: qHTS assay to identify small molecule agonists of the vitamin D receptor (VDR) signaling pathway (AID 743222; calls by dose curve)
Outline: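 VDR-bla cells were plated 4 h at 37C/5% CO2, then exposed to compounds in DMSO for 16 h. After LiveBLAzer B/G FRET substrate addition and 2 h at room temperature, beta-lactamase reporter fluorescence was read.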

[11] = qHTS assay to identify small molecule agonists of the vitamin D receptor (VDR) signaling pathway - cell viability counter screen (AID 743224); note: series mostly up to about 63 µM; nearly all actives have a fitted effect of over 50% in size
Outline: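 VDR-bla cells were preincubated 4 h at 37C/5% CO2, then exposed to compounds for 16 h. After the 2 h room-temperature bla FRET read, CellTiter-Glo was added to the same wells and luminescence read after 30 min.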

[12] = qHTS assay for small molecule activators of the heat shock response signaling pathway (AID 743210; active = well fitted activation curve with a large enough effect in the signal ratio in the repeat runs, with a control signal flat, not every such curve was filed as active; the % refers to the signal ratio;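 note: HeLa cells with beta-lactamase reporter driven by heat shock elements; series mostly up to about 63 µM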)
Outline: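 Quantitative high-throughput format using an engineered HeLa line in which heat shock response elements drive beta-lactamase; after 5 h with compound, cells received a B/G FRET substrate and fluorescence was read.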

[13] = qHTS assay to identify small molecule agonists of the peroxisome proliferator-activated receptor delta (PPARd) signaling pathway - cell viability counter screen (AID 743211); note: nearly all actives have a fitted effect of over 55% in size
Outline: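 qHTS cell viability: PPARd-bla HEK293H; 17 h cpd, 37C; CellTiter-Glo, luminescence at 30 min RT.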

[14] = target: Peroxisome proliferator-activated receptor delta (Homo sapiens) (UniProt Q03181); experiment: qHTS assay to identify small molecule antagonists of the peroxisome proliferator-activated receptor delta (PPARd) signaling pathway (AID 743215; active = well fitted inhibition curve with a large enough effect in the signal ratio in the repeat runs, not every such curve was filed as active; the % refers to the signal ratio; note: series mostly up to about 62 µM)
Outline: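 PPARd UAS-bla HEK293H cells were pre-incubated 5 h at 37 C, then given test compounds in DMSO plus agonist L165041 (300 nM final). After 17 h at 37 C, beta-lactamase FRET substrate was added; fluorescence read after 2 h at room temperature.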

[15] = target: Bile acid receptor (Homo sapiens) (UniProt Q96RI1); experiment: qHTS assay to identify small molecule antagonists of the farnesoid-X-receptor (FXR) signaling pathway (AID 743217; active = well fitted inhibition curve with a large enough effect in the signal ratio in the repeat runs, not every such curve was filed as active; the % refers to the signal ratio)
Outline: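 FXR-UAS-bla HEK 293T cells pre-incubated 5 h at 37 °C, then exposed to compounds with chenodeoxycholic acid (50 uM final) for 16 h at 37 °C. Beta-lactamase reporter read by LiveBLAzer B/G FRET substrate fluorescence after 2 h at room temperature.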

[16] = target: Bile acid receptor (Homo sapiens) (UniProt Q96RI1); experiment: qHTS assay to identify small molecule agonists of the farnesoid-X-receptor (FXR) signaling pathway (AID 743220; active = well fitted activation curve with a large enough effect in the signal ratio in the repeat runs, not every such curve was filed as active; the % refers to the signal ratio)
Outline: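 Beta-lactamase reporter under UAS control in GeneBLAzer FXR HEK 293T cells (5000/well) measured with LiveBLAzer FRET substrate after 2 h at room temperature. Compound exposure lasted 16 h at 37C.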

[17] = qHTS assay to identify small molecule antagonists of the farnesoid-X-receptor (FXR) signaling pathway - cell viability counter screen (AID 743221; active = well fitted cell-killing curve with a large enough effect in the repeat runs, not every such curve was filed as active; note: nearly all actives have a fitted effect of over 50% in size)
Outline: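 After a 5 h settling period, FXR-bla HEK 293T cells receive compound and chenodeoxycholic acid (50 uM final) and incubate 16 h at 37 C; CellTiter-Glo luminescence, read after 30 min at room temperature, reports cell viability.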

[18] = target: Vitamin D3 receptor (Homo sapiens) (UniProt P11473); experiment: qHTS assay to identify small molecule antagonists of the vitamin D receptor (VDR) signaling pathway (AID 743223; active = well fitted inhibition curve with a large enough effect in the signal ratio in the repeat runs, not every such curve was filed as active; the % refers to the signal ratio)
Outline: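 Reporter line VDR-bla; stimulus 1alpha,25-(OH)2 vitamin D3, 3 nM final; compound co-addition, 16 h 37C/5% CO2; LiveBLAzer B/G substrate 2 h RT; fluorescence intensity.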

[19] = qHTS assay to identify small molecule antagonists of the peroxisome proliferator-activated receptor delta (PPARd) signaling pathway - cell viability counter screen (AID 743213); note: nearly all actives have a fitted effect of over 50% in size
Outline: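 Agonist-stimulated (L165041, 300 nM final) HEK293H PPARd UAS-bla cells are exposed to compounds for 17 h at 37 C, and ATP-based luminescence (CellTiter-Glo) from the same wells reports cytotoxicity.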

[20] = qHTS assay for small molecule agonists of the antioxidant response element (ARE) signaling pathway (AID 743202; active = well fitted activation curve with a large enough effect in the signal ratio in the repeat runs, not every such curve was filed as active; the % refers to the signal ratio)
Outline: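 Agonist mode reporter screen: HepG2 cells with ARE-controlled beta-lactamase are incubated with test compounds for 16 h at 37 C, and beta-lactamase activity is measured as fluorescence of cleaved B/G FRET substrate.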

Chain of Bile acid receptor (Homo sapiens) (Q96RI1 whole entry, looked up): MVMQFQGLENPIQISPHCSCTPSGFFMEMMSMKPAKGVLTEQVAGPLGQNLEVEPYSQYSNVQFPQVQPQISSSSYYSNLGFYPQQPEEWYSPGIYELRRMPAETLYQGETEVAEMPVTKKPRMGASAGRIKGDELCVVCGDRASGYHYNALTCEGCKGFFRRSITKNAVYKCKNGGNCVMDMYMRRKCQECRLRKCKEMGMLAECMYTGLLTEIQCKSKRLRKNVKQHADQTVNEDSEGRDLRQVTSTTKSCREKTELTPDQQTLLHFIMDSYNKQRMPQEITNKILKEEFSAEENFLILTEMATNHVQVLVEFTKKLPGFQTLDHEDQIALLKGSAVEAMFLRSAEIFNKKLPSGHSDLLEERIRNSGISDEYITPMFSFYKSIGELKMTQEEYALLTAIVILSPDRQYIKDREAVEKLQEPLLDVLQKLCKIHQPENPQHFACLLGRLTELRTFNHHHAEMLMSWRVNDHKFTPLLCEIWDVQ
Chain of Peroxisome proliferator-activated receptor gamma (Homo sapiens) (P37231 whole entry, looked up): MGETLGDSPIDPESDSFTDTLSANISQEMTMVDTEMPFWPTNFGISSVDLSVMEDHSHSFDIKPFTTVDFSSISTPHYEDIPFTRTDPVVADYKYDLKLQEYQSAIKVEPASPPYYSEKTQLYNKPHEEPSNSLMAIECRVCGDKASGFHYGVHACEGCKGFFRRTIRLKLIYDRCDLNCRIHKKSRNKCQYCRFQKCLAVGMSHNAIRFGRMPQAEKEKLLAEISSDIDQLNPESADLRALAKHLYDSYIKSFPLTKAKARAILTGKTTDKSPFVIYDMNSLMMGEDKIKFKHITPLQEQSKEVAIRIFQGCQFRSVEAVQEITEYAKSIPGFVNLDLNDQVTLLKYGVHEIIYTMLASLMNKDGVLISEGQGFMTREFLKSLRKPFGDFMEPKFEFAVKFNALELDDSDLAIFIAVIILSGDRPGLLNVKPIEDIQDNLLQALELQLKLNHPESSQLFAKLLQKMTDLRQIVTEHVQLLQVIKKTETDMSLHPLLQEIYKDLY
Chain of Peroxisome proliferator-activated receptor delta (Homo sapiens) (Q03181 whole entry, looked up): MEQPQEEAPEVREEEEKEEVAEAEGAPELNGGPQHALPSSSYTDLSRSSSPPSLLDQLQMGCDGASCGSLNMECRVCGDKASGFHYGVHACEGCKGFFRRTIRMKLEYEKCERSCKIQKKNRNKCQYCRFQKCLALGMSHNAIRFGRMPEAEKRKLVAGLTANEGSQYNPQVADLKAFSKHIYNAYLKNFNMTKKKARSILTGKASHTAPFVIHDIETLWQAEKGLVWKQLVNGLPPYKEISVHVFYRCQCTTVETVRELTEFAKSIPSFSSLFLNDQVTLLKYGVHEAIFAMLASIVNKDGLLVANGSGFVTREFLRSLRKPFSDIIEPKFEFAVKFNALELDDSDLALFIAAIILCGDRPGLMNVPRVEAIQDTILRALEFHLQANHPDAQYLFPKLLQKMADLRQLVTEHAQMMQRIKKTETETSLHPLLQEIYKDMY
Chain of Aryl hydrocarbon receptor (Homo sapiens) (P35869 whole entry, looked up): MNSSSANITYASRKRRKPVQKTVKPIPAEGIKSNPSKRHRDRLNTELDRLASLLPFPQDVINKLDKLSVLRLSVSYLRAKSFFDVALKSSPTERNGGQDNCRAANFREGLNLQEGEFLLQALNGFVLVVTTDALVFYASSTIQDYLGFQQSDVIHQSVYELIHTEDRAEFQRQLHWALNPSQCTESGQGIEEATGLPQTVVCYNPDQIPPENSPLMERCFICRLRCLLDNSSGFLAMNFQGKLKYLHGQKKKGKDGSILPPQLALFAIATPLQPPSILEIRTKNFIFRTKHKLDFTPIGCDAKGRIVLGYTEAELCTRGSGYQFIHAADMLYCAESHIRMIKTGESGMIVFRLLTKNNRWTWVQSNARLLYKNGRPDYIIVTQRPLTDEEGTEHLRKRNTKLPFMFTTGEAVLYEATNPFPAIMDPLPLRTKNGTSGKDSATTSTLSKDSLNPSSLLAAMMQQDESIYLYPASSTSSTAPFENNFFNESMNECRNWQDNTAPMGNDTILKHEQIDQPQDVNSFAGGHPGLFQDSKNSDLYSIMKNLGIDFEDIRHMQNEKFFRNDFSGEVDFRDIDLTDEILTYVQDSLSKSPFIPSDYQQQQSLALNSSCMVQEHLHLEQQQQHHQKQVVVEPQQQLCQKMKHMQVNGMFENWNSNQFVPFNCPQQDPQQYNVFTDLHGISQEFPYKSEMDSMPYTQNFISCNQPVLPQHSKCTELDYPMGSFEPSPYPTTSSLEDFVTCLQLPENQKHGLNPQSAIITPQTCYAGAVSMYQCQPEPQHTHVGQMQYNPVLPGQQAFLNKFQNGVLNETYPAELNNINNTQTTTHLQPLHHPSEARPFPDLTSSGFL
Chain of Vitamin D3 receptor (Homo sapiens) (P11473 whole entry, looked up): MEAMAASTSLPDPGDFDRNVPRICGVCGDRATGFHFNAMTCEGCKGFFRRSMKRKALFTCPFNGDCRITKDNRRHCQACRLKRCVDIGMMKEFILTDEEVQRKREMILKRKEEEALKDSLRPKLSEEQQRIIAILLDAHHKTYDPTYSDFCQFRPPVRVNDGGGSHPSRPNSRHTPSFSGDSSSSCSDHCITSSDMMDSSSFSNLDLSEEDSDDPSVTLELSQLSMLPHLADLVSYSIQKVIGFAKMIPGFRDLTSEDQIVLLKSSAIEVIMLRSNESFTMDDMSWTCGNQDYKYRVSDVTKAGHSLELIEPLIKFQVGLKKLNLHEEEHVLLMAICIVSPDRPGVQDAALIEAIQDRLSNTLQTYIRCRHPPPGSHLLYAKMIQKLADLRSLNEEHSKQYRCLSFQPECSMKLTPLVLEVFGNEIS

| Structure (SMILES) | Potency [1] | Potency [2] | outcome [3] | Potency [4] | Potency [5] | Potency [6] | Potency [7] | outcome [8] | Potency [9] | outcome [10] | Potency [11] | Potency [12] | Potency [13] | Potency [14] | outcome [15] | Potency [16] | Potency [17] | outcome [18] | Potency [19] | Potency [20] |
| --- | --- | --- | --- | --- | --- | --- | --- | --- | --- | --- | --- | --- | --- | --- | --- | --- | --- | --- | --- | --- |
| CS(=O)(=O)c1ccc([C@@H](C[C@H]2CCC(=O)C2)C(=O)Nc2cnccn2)cc1Cl | inactive | inactive | inactive | inactive | inactive | inactive | inactive | inactive | inactive | inactive | inactive | – | – | – | – | – | – | – | – | – |
| COC(=O)c1sccc1S(N)(=O)=O | inactive | inactive | inactive | inactive | inactive | inactive | inactive | inactive | inactive | inactive | inactive | inactive | inactive | inactive | inactive | inactive | inactive | inactive | – | – |
| O=C(c1ccccc1)c1ccc(O)cc1 | inactive | inactive | inactive | inactive | inactive | inactive | inactive | inactive | inactive | inactive | inactive | inactive | inactive | inactive | inactive | inactive | inactive | inactive | – | – |
| CC(C)(C)C(O)/C=C/c1ccc2c(c1)OCO2 (configuration not stated) | 11.9 µM (active) | inactive | inactive | inactive | inactive | inactive | inactive | inactive | inactive | inactive | inactive | inactive | inactive | inactive | inactive | – | inactive | inactive | – | – |
| CNCc1ccc(NC(=O)c2c[nH]c3c2C(=O)CCC3)cc1 | 1.54 µM (active) | inactive | inactive | inactive | inactive | inactive | inactive | inactive | inactive | inactive | inactive | inactive | – | inactive | – | – | inactive | inactive | inactive | – |
| O=C1NC(=O)c2cccc3cccc1c23 | 21.7 µM (active) | inactive | inactive | inactive | inactive | inactive | inactive | – | inactive | inactive | inactive | inactive | – | – | inactive | – | – | inactive | inactive | – |
| CN=C(N)NC(=O)Nc1c(C)cccc1C | inactive | inactive | inactive | inactive | inactive | inactive | – | inactive | inactive | inactive | inactive | inactive | inactive | inactive | – | – | inactive | inactive | inactive | inactive |
| O=P(O)(O)Oc1ccccc1 | inactive | inactive | inactive | inactive | inactive | inactive | – | – | inactive | inactive | inactive | inactive | – | – | inactive | – | – | inactive | inactive | – |
| O=C(/C=C/c1ccc([N+](=O)[O-])cc1)c1ccccc1 | inactive | inactive | inactive | inactive | inactive | inactive | – | inactive | inactive | inactive | inactive | inactive | – | inactive | – | – | – | – | – | inactive |
